Records with an inconclusive call do not appear. Active and inactive are the calls of the source. Calls come from the whole dose curve; as a rule, active = well fitted inhibition curve with a large enough effect; inconclusive = small, poorly fitted or top-dose-only effect; inactive = no such curve, though single readings can be large or run the other way.

Here are results for 15 compounds from PubChem BioAssay (NCATS).
% is set by controls: 0 for no effect and ±100 for the full control effect.

M-phase phosphoprotein 8 (Homo sapiens), sequence (Q99549 whole entry, looked up): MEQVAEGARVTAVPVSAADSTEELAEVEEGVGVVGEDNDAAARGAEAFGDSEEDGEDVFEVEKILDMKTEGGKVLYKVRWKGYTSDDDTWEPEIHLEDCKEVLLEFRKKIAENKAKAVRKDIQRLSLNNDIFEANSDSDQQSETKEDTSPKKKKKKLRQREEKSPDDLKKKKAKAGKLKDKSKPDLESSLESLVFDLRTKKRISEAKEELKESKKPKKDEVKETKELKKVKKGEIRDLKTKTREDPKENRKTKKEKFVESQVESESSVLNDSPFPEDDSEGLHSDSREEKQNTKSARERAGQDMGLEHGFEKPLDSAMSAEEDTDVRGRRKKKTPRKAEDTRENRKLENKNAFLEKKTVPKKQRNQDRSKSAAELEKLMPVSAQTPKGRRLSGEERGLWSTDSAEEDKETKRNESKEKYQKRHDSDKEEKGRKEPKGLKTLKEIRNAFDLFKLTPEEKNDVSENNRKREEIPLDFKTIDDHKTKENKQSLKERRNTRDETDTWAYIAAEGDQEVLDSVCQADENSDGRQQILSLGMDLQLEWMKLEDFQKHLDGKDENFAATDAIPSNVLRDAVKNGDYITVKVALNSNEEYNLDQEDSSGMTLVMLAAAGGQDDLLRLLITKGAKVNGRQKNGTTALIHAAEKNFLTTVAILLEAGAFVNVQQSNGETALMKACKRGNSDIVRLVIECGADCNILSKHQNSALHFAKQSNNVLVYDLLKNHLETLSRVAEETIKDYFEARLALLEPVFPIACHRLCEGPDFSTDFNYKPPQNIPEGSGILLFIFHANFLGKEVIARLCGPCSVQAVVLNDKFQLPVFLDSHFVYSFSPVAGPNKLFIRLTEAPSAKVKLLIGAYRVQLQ

The experiment concerns the target M-phase phosphoprotein 8 (Homo sapiens) (UniProt Q99549). The experiment can be described thus: qHTS Validation Assay for Inhibitors for MPP8 Chromodomain Interactions with Methylated Histone Tails (AID 488949). Note: top concentration of the series differs between compounds; nearly all actives have a fitted effect of over 55% in size. The following applies: AlphaScreen MPP8 binding to H3K9me3 peptide; series mostly up to 114 µM; activity change, negative = inhibition: at the top concentration. The essentials:
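MPP8 (50 nM) was preincubated with biotinylated H3(1-18)K9me3 peptide (50 nM) in PBS pH 7.4, 0.01% Tween-20 for 30 min at room temperature, then with compounds for 30 min; binding was detected by AlphaScreen.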
(In qHTS, concentration-response curves come from the screen itself.)
For the compound `CNC(=O)[C@H]1O[C@@H](n2cnc3c(NCc4cccc(I)c4)ncnc32)[C@H](O)[C@H]1O`, the “activity change, negative = inhibition” value is 0.136% (inactive). On to `CC(N)=NCCCC(N)C(=O)O` (stereo not given), for which the “activity change, negative = inhibition” value is -4.7% (inactive). As for `Cc1cn([C@H]2C[C@@H](N=[N+]=[N-])[C@@H](CO)O2)c(=O)[nH]c1=O`, the “activity change, negative = inhibition” value is -2.25% (inactive). The value for `CN=C(N)NCCCC(N)C(=O)O` (stereo not given) was -1.06% (inactive); that for `COc1c2c(nc3ccccc13)OC(C(C)(O)CO)C2` (stereo not given) was 3.04% (inactive). The value for `CC(C)C1NC(=O)[C@H](CCCCN)NC(=O)[C@@H](Cc2c[nH]c3ccccc23)NC(=O)[C@H](Cc2ccc(O)cc2)NC(=O)[C@H](C)N(C)C(=O)[C@H](Cc2ccccc2)NC1=O` (stereo not given in full) was 14% (inactive). Under `NCCC(=O)NCCc1cnc[nH]1` stands 9.52% (inactive); under `O=C(Cc1ccc(Cl)c(Cl)c1)OCCN1CCCC1`, 0.302% (inactive). Turning to `NC(=O)C1=CN(C2OC(COP(=O)(O)OP(=O)(O)OC[C@H]3O[C@@H](n4cnc5c(N)ncnc54)[C@H](OP(=O)(O)O)[C@H]3O)C(O)C2O)C=CC1` (stereo not given in full), the “activity change, negative = inhibition” value was -2.19% (inactive). For the compound `CC(=O)[C@@]1(O)CC[C@H]2C3CCC4=CC(=O)CC[C@]4(C)C3CC[C@@]21C` (stereo not given in full), the “activity change, negative = inhibition” value is -10.5% (inactive).

Turning to `OC[C@H]1O[C@@H](n2cnc3c(NCCc4ccccc4)ncnc32)[C@H](O)[C@H]1O`, the “activity change, negative = inhibition” value was 25.3% (inactive). Under `CCCCCCCCCCCCCCC/C=C/[C@@H](O)[C@H](NC(=O)CCCCCCCCCCCCC)OC` (tested in a mixture with another compound) stands 36.1% (inactive); under `CNc1ncnc2c1ncn2[C@@H]1O[C@H](CO)[C@H](O)[C@H]1O`, -1.27% (inactive). As for `NCCNC(=O)c1ccc(Cl)cc1`, the “activity change, negative = inhibition” value was -2.83% (inactive). `NC(=NCCC[C@H](N)C(=O)O)NO`: the “activity change, negative = inhibition” value was 2.17% (inactive).
